Bioassay records deposited in PubChem BioAssay by National Center for Advancing Translational Sciences (NCATS).
Sampled rows, rich in hits. Any-hit rate of the full collection: about 18%.
DT40 TDP1 CPT – DT40-hTDP1 cell growth loss with CPT. chicken DT40 Tdp1-/-;hTDP1 cells + 20 nM CPT, ATP luminescence, 48 h. Potency, µM (highest dose often 46.2 µM), without a hit: top-dose activity change, negative = growth inhibition, hits mostly inhibitors. 420,000 tested, 12% active; note: potency is the fitted concentration of half-maximal effect; nearly all actives have a fitted effect of over 55% in size
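Chicken DT40 Tdp1-/- cells complemented with human TDP1, 400 cells/well, exposed to compounds plus 20 nM camptothecin for at least 48 h at 37 C; viability read as ATP content by CellTiter-Glo luminescence.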
IL1B secr inh – blocks inflammasome-driven IL-1 beta release; activity change, % at 57.5 µM; 360,000 tested, 4.7% active; THP-1 LPS/ATP IL-1B secretion, AlphaLISA, 16 h; active compounds read low; in the data active = activity change below about -50%; inconclusive = mostly about -30% to -49%
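Secreted IL-1B measured by AlphaLISA bead assay after 16 h compound exposure of THP-1 cells; compounds (final up to 57.5 uM) added 1 h before LPS (250 ng/mL) and ATP (1.25 mM) stimulation; lower signal means less secretion.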
DT40 TDP1 no CPT – qHTS for Inhibitors of human tyrosyl-DNA phosphodiesterase 1 (TDP1): qHTS in cells in absence of CPT | DT40 Tdp1-/- hTDP1 cells, no CPT, ATP luminescence, 48 h | Potency, µM (top dose mostly 46.2 µM), inactives show at the highest dose activity change, negative = growth inhibition, most hits filed as inhibitors | 420,000 tested, 15% active | AID 686978, 2013; note: potency is the fitted concentration of half-maximal effect; nearly all actives have a fitted effect of over 55% in size
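Stably hTDP1-transfected Tdp1-null chicken DT40 cells were treated with library compounds minus camptothecin and grown for at least 48 hr at 37 °C, after which cellular ATP was quantified by luminescence.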
CtBP-E1A inh – CtBP/E1A binding inhibition. AlphaScreen GST-E1A/His-CtBP binding, 1536-well; active compounds read low. activity change, % (test concentration not listed). 340,000 tested, 0.49% active. AID 651724; in the data active = activity change below about -65%; inconclusive = mostly about -30% to -63%
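GST-E1A and His-tagged CtBP (125 nM each as 5X stock) were preincubated with pin-transferred compound for 2 h at 37 °C in the dark, then glutathione donor and nickel acceptor beads were added for 1 h before AlphaScreen reading.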
Six1-Eya2 inh – Six1/Eya2 interaction inhibition; AlphaScreen GST-Six1/His-Eya2 binding, biochemical; active compounds read low; activity change, % (concentration not given with the values); 360,000 tested, 0.56% active; Q15475+O00167; in the data active = activity change below about -65%; inconclusive = mostly about -30% to -63%
Target sequence (O00167 whole entry, looked up): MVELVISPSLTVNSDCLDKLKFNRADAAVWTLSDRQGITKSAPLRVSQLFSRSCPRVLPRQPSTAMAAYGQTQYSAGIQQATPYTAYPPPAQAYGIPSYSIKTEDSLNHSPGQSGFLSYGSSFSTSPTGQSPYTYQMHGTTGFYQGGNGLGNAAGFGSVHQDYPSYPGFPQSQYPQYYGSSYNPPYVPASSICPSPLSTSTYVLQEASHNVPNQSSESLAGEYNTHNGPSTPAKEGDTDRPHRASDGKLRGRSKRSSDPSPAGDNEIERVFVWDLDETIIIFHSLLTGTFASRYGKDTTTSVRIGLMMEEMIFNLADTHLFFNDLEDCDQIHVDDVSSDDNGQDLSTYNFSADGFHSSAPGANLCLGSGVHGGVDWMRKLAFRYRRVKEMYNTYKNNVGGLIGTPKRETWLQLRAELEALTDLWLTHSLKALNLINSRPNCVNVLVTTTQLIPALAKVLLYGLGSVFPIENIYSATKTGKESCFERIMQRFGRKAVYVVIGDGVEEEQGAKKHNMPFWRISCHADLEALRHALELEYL
Target sequence (Q15475 whole entry, looked up): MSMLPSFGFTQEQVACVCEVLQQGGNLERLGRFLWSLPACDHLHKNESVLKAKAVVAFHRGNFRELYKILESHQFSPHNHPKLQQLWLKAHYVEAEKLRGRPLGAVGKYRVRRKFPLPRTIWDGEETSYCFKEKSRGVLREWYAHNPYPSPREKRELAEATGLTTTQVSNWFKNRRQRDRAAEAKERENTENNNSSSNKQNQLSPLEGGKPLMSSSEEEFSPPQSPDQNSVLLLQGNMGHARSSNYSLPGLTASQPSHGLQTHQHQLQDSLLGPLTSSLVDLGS
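Compounds are tested against tagged Six1 and Eya2 proteins bridged by glutathione donor and nickel acceptor beads; after a one-hour incubation at 37 °C without light, AlphaScreen emission is recorded.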
TDP1 block – inhibitors of human tyrosyl-DNA phosphodiesterase TDP1 | recombinant TDP1, AlphaScreen DNA substrate cleavage | Potency, µM (doses to about 130 µM), for inactives: top-dose activity change, negative = inhibition, most hits filed as inhibitors | 350,000 tested, 0.28% active; note: potency is the fitted concentration of half-maximal effect; nearly all actives have a fitted effect of over 40% in size
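Recombinant human Tdp1 (E. coli-expressed, 1 nM final) preincubated with compounds 15 min at room temperature, then 5'-biotin/3'-phosphotyrosine-FITC DNA substrate (15 nM final) added for 5 min. AlphaScreen beads (10 ug/ml final) added 10 min; cleavage lowers signal.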
Active calls of the source: *; ? = inconclusive; . = no result given; [ ] = another dose, or the depositor's remark. Unless noted, calls come from the whole dose curve; as a rule, active = well fitted curve in the direction sought with a large enough effect; inconclusive = small, poorly fitted or top-dose-only effect, or another doubt; inactive = no such curve, though single readings can be large; an effect the other way counts as inactive or inconclusive. % is set by controls: 0 for no effect and ±100 for the full control effect.

SMILES	DT40 TDP1 CPT	IL1B secr inh	DT40 TDP1 no CPT	CtBP-E1A inh	Six1-Eya2 inh	TDP1 block
CCSc1c(-c2ccccc2)nc2c(C)cccc2c1C(=O)O	4.2%	5.9	2.4%	2.6	11.3	3.5%
O=C(NCc1ccco1)C(Cc1ccccc1)NS(=O)(=O)c1cccc2nsnc12 (centres undefined)	-26.1%	-7.2	7.5%	-7.5	-4.0	1.9%
COc1ccc(-c2nc3ccccc3n3c(-c4cccc(C)c4)c4c(=O)n(C)c(=O)n(C)c4c23)cc1OC	16.4µM*	.	18.4µM*	.	.	-1.1%
Cc1ccc(CN2CCSc3ccc(C(=O)Nc4cc(C)cc(C)c4)cc32)cc1	?	.	?	.	.	1.3%
Cc1ccc2c(c1)N(CCC(=O)NCCCN1CCCC1)C(=O)C(C)O2 (centres undefined)	-0.8%	-19.2	0.7%	-22.4	-5.5	-14.3%
Cc1cccn2c(=O)c3cc(C(=O)NCCc4ccccc4)c(=N)n(Cc4ccco4)c3nc12	20.6µM*	3.9	10.3µM*	0.0	-15.0	-18.4%
O=C1CSC(c2ccccc2)N1c1ccc([N+](=O)[O-])cc1 (centres undefined)	-21.6%	-5.7	?	-2.2	-2.3	3.8%
CC(=O)Nc1ccc(/C=C/c2nc(-c3ccccc3O)n[nH]2)cc1	?	1.6	29.1µM*	.	-21.2	.
Cc1ccc(NC(=O)CCC(=O)NNC(=O)c2ccccc2)c(C)c1	-1.8%	-10.7	3.0%	5.4	10.9	-1.2%
COc1ccccc1-c1nn(Cc2ccccc2)cc1C(=O)NCC(c1ccco1)N1CCCC1 (centres undefined)	?	13.7	0.0%	-3.3	-0.1	0.6%
CCc1nc2nc(C)cc(Nc3ccc(Br)cc3F)n2n1	16.4µM*	.	?	.	.	5.0%
COc1cc(C(=O)N2CCN(c3cccc(Cl)c3)CC2)ccc1OCC(=O)N1CCOCC1	?	-11.7	?	4.1	-1.3	.
Cc1ccc(N2CCN(CC(O)COc3cccc(C)c3)CC2)cc1 (centres undefined)	23.1µM*	2.6	?	.	-20.9	7.5%
O=C(c1ccc(F)cc1)N1CCN(Cc2ccccc2)CC1	-8.7%	-21.6	0.7%	0.3	-3.5	.
CCO[C@H]1OC(C(=O)N2CCN(Cc3ccccc3)CC2)=C[C@@H](C)[C@@H]1CCCO	?	9.5	?	4.1	6.0	0.0%
CC(=O)C(C(c1ccccc1)c1c[nH]c2ccccc12)[N+](=O)[O-] (centres undefined)	6.51µM*	27.8	5.8µM*	.	-0.5	.
C=CCn1c(SCC(=O)c2c(N)n(C)c(=O)n(C)c2=O)nc2sc(C)c(C)c2c1=O	-15.6%	-0.2	?	35.5	22.1	-4.0%
OC(COc1ccc2c(c1)CCC2)CN1CCN(c2ccccc2F)CC1 (centres undefined)	-10.2%	-52.6*	-8.6%	6.4	-6.6	-2.1%
CCOC(=O)N1CCN(Cc2cc(=O)oc3ccc4ccccc4c23)CC1	23.1µM*	-2.4	?	8.8	-4.7	-4.4%
COc1ccc(N2CCN(Cc3nc(Cc4cccc(F)c4)no3)C(C)C2)cc1 (centres undefined)	-24.7%	1.7	18.4µM*	-25.3	?	0.0%
C=CCn1c(SCc2nc3cc(C(=O)OC)ccc3c(=O)[nH]2)nc2sc(CC)cc2c1=O	?	5.2	18.4µM*	9.4	-0.1	5.9%
COCCn1c(=O)c2c(nc3n2CCN3c2ccc(C)cc2)n(C)c1=O	.	.	.	.	.	-1.0%
CCOC(=O)c1c(C)nc2c(c1-c1ccccc1)C(=O)c1ccccc1-2	?	-53.7*	?	-5.6	-8.1	4.0%
COc1ccc2c(ccc[n+]2CC(=O)c2ccccc2)c1	?	31.0	4.9%	8.9	1.7	.
O=C(COC(=O)c1cc([N+](=O)[O-])ccc1N1CCOCC1)c1ccc(Br)cc1	-14.7%	?	?	-24.7	-18.6	5.5%
SMILES	DT40 TDP1 CPT	IL1B secr inh	DT40 TDP1 no CPT	CtBP-E1A inh	Six1-Eya2 inh	TDP1 block
Cc1ccc(O)c2ncccc12	?	.	4.73µM*	.	.	9.1%
O=C1COc2ccc(S(=O)(=O)N3CCN(c4cccc(C(F)(F)F)c4)CC3)cc2N1	-14.8%	14.7	7.4%	-11.6	2.2	4.3%
CC1CCCN(C(=O)COc2ccc(NC(=O)c3cccs3)cc2)C1 (centres undefined)	-8.9%	-56.5*	-15.6%	-1.4	-6.4	-1.2%
CC1=CC(=Nc2c(C)n(C)n(-c3ccccc3)c2=O)C=C(C)C1=O	?	0.0	20.6µM*	40.9	17.4	5.3%
Cc1ccc(C(=O)N(CC(=O)NC2CCCCC2)c2ccccc2C)s1	?	-22.3	23.1µM*	7.0	-4.3	2.1%
O=C(CN(Cc1ccccc1Cl)C(=O)Cn1nnc(-c2cccs2)n1)NCC1CCCO1 (centres undefined)	-25.5%	-4.5	-17.6%	-0.8	-0.9	6.0%
COc1cc(C(=O)Nc2ccc3c(c2)CCN3C(C)=O)cc(OC)c1OC	?	0.0	2.06µM*	-0.8	-3.9	2.7%
COc1cccc(-c2nccc(NC3CCNCC3)n2)c1	?	.	?	.	.	20µM*
Fc1ccc(C2=Nn3c(nnc3-c3ccco3)SC2)cc1	-5.1%	13.1	-14.6%	?	?	6.8%
O=C(OCc1ccccc1F)c1cc([N+](=O)[O-])ccc1N1CCOCC1	-16.8%	-20.1	-25.9%	11.8	-9.5	-0.2%[0.505 µM]
CCOC(=O)c1cc(CC)sc1NC(=O)c1cccc(N2C(=O)CCC2=O)c1	-1.4%	-6.2	?	3.2	3.3	5.3%
CCCc1nc(NCc2ccncc2)c2nnn(Cc3ccccc3F)c2n1	?	-11.2	14.6µM*	0.1	-1.8	2.5%
CCc1nc2ccc(C(=O)NCc3cccs3)cn2c1N(CC)Cc1cccc(Br)c1	20.6µM*	-54.2*	11.6µM*	-4.4	-6.0	.
CNC(=S)NN=C(C)c1ccc(OC)cc1O	0.0164µM*	-75.8*	0.0116µM*	0.0	?	.
O=C(CSc1nc2c(c(C(F)(F)F)n1)CCc1ccccc1-2)NCc1ccco1	16.4µM*	28.7	25.9µM*	-10.8	0.5	7.7%
